The source made the active and inactive calls. The call rests on the fitted dose curve; in most records, active means well fitted curve in the direction sought with a large enough effect in the repeat runs; inconclusive means weak or mixed curves; inactive means flat fitted curve, though single readings scatter.
Assay: qHTS assay to test for compound auto fluorescence at 535 nm (green) in HepG2 cell free culture (AID 720686)
Settings: Cell-free medium, green autofluorescence 485/535 nm; series mostly up to 91.3 µM
On the % scale 0 is the no-effect control and ±100 the full control effect.

Q: For `CCOP(=S)(Oc1cnc(C(C)(C)C)nc1)OC(C)C` (configuration not stated), which outcome is on record?
A: inactive

Q: With `Clc1cccc(N2CCNCC2)c1` as the compound, how does the outcome read?
A: inactive

Q: For `CC(C)CP(=S)(S)CC(C)C`, which outcome is on record?
A: inactive

Q: With `Cc1cc(C)nc(Nc2ccccc2)n1` as the compound, how does the outcome read?
A: inactive

Q: For `CN(N=O)C(N)=O`, which outcome is on record?
A: inactive

Q: For `N#CC(Cl)(Cl)Cl`, which outcome is on record?
A: inactive

Q: Which outcome does the source give for `C#C[C@]1(O)C=C[C@H]2[C@@H]3CCC4=CC(=O)CC[C@@H]4[C@H]3CC[C@@]21CC` here?
A: inactive

Q: Which outcome does the source give for `Nc1ccccc1Cl` here?
A: inactive

Q: Which outcome does the source give for `Cc1cccc(C#N)c1` here?
A: inactive

Q: For `CN1CCC(O)(c2ccc(F)cc2)C(C(=O)c2ccc(F)cc2)C1` (configuration not stated), which outcome is on record?
A: inactive

Q: With `ClCC(Cl)(Cl)Cl` as the compound, how does the outcome read?
A: inactive

Q: With `CCC/C(=N\OCC)C1=C(O)CC(CC(C)SCC)CC1=O` (configuration not stated) as the compound, how does the outcome read?
A: inactive

Q: With `Cc1cnc[nH]1` as the compound, how does the outcome read?
A: inactive

Q: With `[O]=[Cd]` as the compound, how does the outcome read?
A: inactive

Q: For `CCOC(=O)NC(=S)Nc1ccccc1NC(=S)NC(=O)OCC`, which outcome is on record?
A: inactive

Q: For `C=C(C)[C@@H]1CC=C(C=O)CC1`, which outcome is on record?
A: inactive

Q: Which outcome does the source give for `O=C(N[C@H]1CN2CCC1CC2)c1cc2ccoc2cn1` here?
A: inactive

Q: Which outcome does the source give for `CNC(=O)O/N=C(\C)SC` here?
A: inactive

Q: Which outcome does the source give for `O=NN1CCN(N=O)CC1` here?
A: inactive

Q: Which fluorescence, % of fluorescein control does the source give for `C[C@@H]1CN(C2CCC(C#N)(c3ccc(F)cc3)CC2)CC[C@]1(C(=O)O)c1ccccc1` (some centres not stated) here?
A: 0.0942% [at 18.6 µM] (inactive)

Q: For `CCS(=O)(=O)CCSP(=O)(OC)OC`, which outcome is on record?
A: inactive

Q: For `CC(CC(C#N)(c1ccccc1)c1ccccc1)N(C)C` (configuration not stated), which outcome is on record?
A: inactive

Assay: qHTS assay to test for compound auto fluorescence at 460 nm (blue) in HepG2 cells (AID 720687)
Settings: autofluorescence 405/460 nm, 1 h; series mostly up to 91.3 µM
Procedure, shortened: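 Blue-channel autofluorescence (Ex/Em 405/460 nm, triamterene-equivalent) was measured after 1 hr compound exposure at 37 C, 5% CO2. Cells were HepG2, plated overnight at 37 C in MEM plus 10% FBS.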

Q: For `CCC(C)n1c(=O)[nH]c(C)c(Br)c1=O` (configuration not stated), which outcome is on record?
A: inactive

Q: Which outcome does the source give for `CCC(=O)c1ccccc1` here?
A: inactive

Q: Which outcome does the source give for `CCOC(=O)N(C)C(=O)CSP(=S)(OCC)OCC` here?
A: inactive

Q: Which outcome does the source give for `CCC1(c2ccccc2)C(=O)NC(=O)NC1=O` here?
A: inactive

Q: For `ClC(Br)Br`, which outcome is on record?
A: inactive

Q: Which outcome does the source give for `CCNc1nc(NC(C)C)nc(OC)n1` here?
A: inactive

Q: Which outcome does the source give for `O=S(=O)(O)C(F)(F)C(F)(F)C(F)(F)C(F)(F)C(F)(F)C(F)(F)F` here?
A: inactive

Q: With `O=CNC(N1CCN(C(NC=O)C(Cl)(Cl)Cl)CC1)C(Cl)(Cl)Cl` (configuration not stated) as the compound, how does the outcome read?
A: inactive

Q: Which outcome does the source give for `C=C(C)CN(CC)c1c([N+](=O)[O-])cc(C(F)(F)F)cc1[N+](=O)[O-]` here?
A: inactive

Q: Which outcome does the source give for `CCC1(c2ccccc2)C(=O)N=C(O)NC1=O` (configuration not stated) here?
A: inactive

Q: For `COP(N)(=S)Oc1ccccc1C(=O)OC(C)C` (configuration not stated), which outcome is on record?
A: inactive

Q: Which outcome does the source give for `CCOP(=S)(Oc1cnc(C(C)(C)C)nc1)OC(C)C` (configuration not stated) here?
A: inactive

Q: With `Clc1cccc(N2CCNCC2)c1` as the compound, how does the outcome read?
A: inactive

Q: Which outcome does the source give for `CC(C)CP(=S)(S)CC(C)C` here?
A: inactive

Q: For `CN(N=O)C(N)=O`, which outcome is on record?
A: inactive

Q: Which outcome does the source give for `N#CC(Cl)(Cl)Cl` here?
A: inactive

Q: Which outcome does the source give for `C#C[C@]1(O)C=C[C@H]2[C@@H]3CCC4=CC(=O)CC[C@@H]4[C@H]3CC[C@@]21CC` here?
A: inactive

Q: With `Nc1ccccc1Cl` as the compound, how does the outcome read?
A: inactive

Q: Which outcome does the source give for `Cc1cccc(C#N)c1` here?
A: inactive

Q: For `CN1CCC(O)(c2ccc(F)cc2)C(C(=O)c2ccc(F)cc2)C1` (configuration not stated), which outcome is on record?
A: inactive

Q: Which outcome does the source give for `ClCC(Cl)(Cl)Cl` here?
A: inactive

Q: With `CCC/C(=N\OCC)C1=C(O)CC(CC(C)SCC)CC1=O` (configuration not stated) as the compound, how does the outcome read?
A: inactive

Q: Which outcome does the source give for `Cc1cnc[nH]1` here?
A: inactive

Q: With `[O]=[Cd]` as the compound, how does the outcome read?
A: inactive

Q: Which outcome does the source give for `CCOC(=O)NC(=S)Nc1ccccc1NC(=S)NC(=O)OCC` here?
A: inactive

Q: For `O=C(N[C@H]1CN2CCC1CC2)c1cc2ccoc2cn1`, which outcome is on record?
A: inactive

Q: Which outcome does the source give for `CNC(=O)O/N=C(\C)SC` here?
A: inactive

Q: For `O=NN1CCN(N=O)CC1`, which outcome is on record?
A: inactive

Q: For `CCS(=O)(=O)CCSP(=O)(OC)OC`, which outcome is on record?
A: inactive

Q: With `CC(CC(C#N)(c1ccccc1)c1ccccc1)N(C)C` (configuration not stated) as the compound, how does the outcome read?
A: inactive
